Results filed as inconclusive are left out. A number with no mark means an inactive call. Calls follow the shape of the dose curve; as a rule, active = well fitted curve in the direction sought with a large enough effect in the signal ratio; inconclusive = small, poorly fitted or top-dose-only effect, or a change in a side signal; inactive = no such curve, though single readings can be large or run the other way; the % refers to the signal ratio.
target: Follicle-stimulating hormone receptor (Homo sapiens) (UniProt P23945); assay: Counterscreen for Agonists of Thyroid Stimulating Hormone Receptor: HTRF Activity in a Follicle Stimulating Hormone Receptor Cell Line; conditions: HEK293-FSHR cells, 30 min; series mostly up to 91.7 µM; activation (cAMP increase): at the top concentration
From the text: NIH Chemical Genomics Center [NCGC] NIH Molecular Libraries Screening Centers Network [MLSCN] MLSCN Grant: 1 X01 MH080680-01 PI Name: Dr. Marvin Gershengorn, NIH NCGC Assay Overview: Confirmation of Thyroid Stimulating Hormone Receptor Agonists TSH is an alpha/beta heterodimeric glycoprotein hormone secreted from the anterior pituitary gland which belongs to the glycoprotein hormone family. The actions of TSH are mediated by a seven-transmembrane receptor, which upon TSH binding couples preferentially to the G-alpha (s) protein (Gs), resulting in activation of adenylate cyclase and increase in cyclic adenosine 3', 5' monophosphate (cAMP). The TSH receptor (THSR) is mainly expressed in thyroid follicular cells and regulates their growth and function. Recombinant TSH is used to activate TSHR in patients with thyroid cancer receiving thyroid hormone suppression therapy and to screen for residual tumor after surgery, but it is expensive and must be administered intramuscularly. An orally active small molecule TSHR agonist would serve as an invaluable research tool for studying TSHR pharmacology and physiology, and would have multiple advantages in therapeutic settings. However, no selective small molecule agonist of the TSH receptor exists, and no small molecule screen for TSHR agonists has ever been reported. In order to confirm specificity of the compounds to the TSHR, a confirmatory assay was conducted on a similar family member, the Follicle Stimulating Hormone (FSH) receptor, transfected into a HEK 293 cell line, using an orthogonal detection technology to measure cAMP stimulation: antibody-based Homogeneous Time Resolved Fluorescence (HTRF).
NCGC Assay Protocol Summary: Homogeneous Time Resolved Fluorescence (HTRF) cAMP Assay. HEK 293 cells stably transfected with a vector containing the FSH receptor and maintained under hygromycin selection were obtained from the laboratory of Dr. Marvin Gershengorn. Compounds were assayed using a HTRF cAMP detection kit (Cisbio) on the FSH receptor transfected cell line. Briefly, 750 cells were plated in 2.5 ul/well of complete media (DMEM containing 10 % FCS, and 100 uM RO 20-1724) in 1536 well solid bottom white plates and 23 nl/well compound in DMSO solution or controls was added. Following 30 minute incubation at room temperature, 2.5 ul/well of labeled d2 cAMP and 2.5 ul/well of anti-cAMP antibody (both diluted 1:20 in lysis buffer) were added to each well using a flying reagent dispenser (Aurora Discovery, San Diego) . Plates were measured using the Envision plate reader (PerkinElmer, Boston, MA) with excitation at 330 nm and emissions of 615 nm and 660 nm. Keywords: Follicle Stimulating hormone FSH, Thyroid-stimulating hormone TSH, TSHR, TSHR agonist, quantitative high throughput screening, qHTS, HTS, probe identification, CNG, cAMP, cyclic nucleotide gated ion channel PubChem

SMILES | activation (cAMP increase) [%]
O=C(COC(=O)C12CC3CC(CC(Cl)(C3)C1)C2)NCc1ccco1 | 3
COc1cc(OC)c(C(=O)N(Cc2ccco2)Cc2cccs2)cc1OC | 1.54
COc1ccc(C(=O)N(Cc2ccco2)Cc2cccs2)c(O)c1 | 2.03
COc1ccc(C(=O)N(Cc2ccco2)Cc2cccs2)c(OC)c1 | 2.98
COc1ccc(C2Nc3ccccc3C(=O)N2Cc2ccco2)cc1COc1ccc([N+](=O)[O-])cc1 (stereo unspecified) | 1.48
NC(=O)c1nsc(C(=O)N(CC(=O)NCc2ccc3c(c2)OCO3)C2CCCCC2)c1N | 1.39
Cc1sc2ncn(/N=C/c3cn(-c4ccccc4)nc3-c3ccccc3)c(=O)c2c1C | 2.19
COc1ccc(C2Nc3ccccc3C(=O)N2Cc2ccco2)cc1COc1c(C)cccc1C (stereo unspecified) | 2.19
COc1ccc(C(=O)N(Cc2ccco2)Cc2cccs2)cc1 | 1.97
NC(=O)c1nsc(C(=O)N(CC(=O)NC2CCCC2)Cc2ccc3c(c2)OCO3)c1N | 2.28
O=C(COC(=O)C12CC3CC(CC(C3)C1)C2)NCc1ccco1 | 1.72
O=C1C2C3CCCC3=C3CCCC3C2C(=O)N1c1ccccc1Cl (stereo unspecified) | 1.16
O=C1C2C3CCCC3=C3CCCC3C2C(=O)N1c1cccc(Cl)c1 (stereo unspecified) | 1.12
CCn1c(=O)c(C(=O)CN2CCCc3ccccc32)c(N)n(Cc2ccccc2)c1=O | 2.04
O=C1CC(c2ccccc2)CC2=C1C(c1ccco1)n1nc(C(F)(F)F)nc1N2 (stereo unspecified) | 2.73
COc1ccc(C2Nc3ccccc3C(=O)N2Cc2ccco2)cc1COc1ccc(NC(C)=O)cc1 (stereo unspecified) | 2.5
Cc1nn(-c2ccccc2)c(N2CCCC2)c1/C=N/n1cnc2scc(-c3ccccc3)c2c1=O | 1.54
O=C(COC(=O)C12CC3CC(CC(C3)C1)C2)NCC1CCCO1 (stereo unspecified) | 2.33
O=C(COC(=O)C12CC3CC(CC(Br)(C3)C1)C2)NCc1ccco1 | 2.19
CC(NC(=O)COC(=O)c1ccco1)C12CC3CC(CC(C3)C1)C2 (stereo unspecified) | 2.3
NC(=O)c1nsc(C(=O)N(CC(=O)NCc2ccc3c(c2)OCO3)C2CCCC2)c1N | 2.69
O=C1C2C3CCCC3=C3CCCC3C2C(=O)N1c1ccc(F)cc1 (stereo unspecified) | 1.1
O=C1C2C3CCCC3=C3CCCC3C2C(=O)N1c1ccc(Cl)cc1 (stereo unspecified) | 1.86
O=c1c2c(-c3ccccc3)csc2ncn1/N=C/c1cn(-c2ccccc2)nc1-c1cccs1 | 1.77
COc1ccc(C2Nc3cccc(O)c3C(=O)N2Cc2ccccc2)cc1COc1ccc(NC(C)=O)cc1 (stereo unspecified) | 2.5
O=C(COC(=O)C12CC3CC(CC(O)(C3)C1)C2)NCc1ccco1 | 1.41

Reference: PubChem BioAssay AID1403 (National Center for Advancing Translational Sciences (NCATS), 2008)
